# A selection: hits, their analogues and other compounds. The true share with any hit is near 2.8%.
# MITF TRPM1 inh – inhibitors of MITF-dependent TRPM1 promoter reporter, primary screen, cell-based, SK-MEL-5, single point, luciferase | SK-MEL-5 TRPM1 promoter luciferase, 24 h | inhibition, % at 12.5 µM | hit rate 0.83% among 330,000;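 active = mean inhibition across replicates of 60% or more, whatever share of single replicates reaches that level; inconclusive = some that reach 60%, reason not given; inactive = mean inhibition across replicates below 60%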
# HIF-2a block – HIF-2a reporter inhibitors, primary screen, luminescence, 786-0 RCC cells | 786-0 RCC cells HIF-2a reporter, luciferase luminescence, overnight | inhibition, % at 18.8 µM | hit rate 0.72% among 360,000;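 active = inhibition of the luminescence signal of 40% or more relative to plate controls, in a single-dose primary screen at 18.75 µM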
# KKLEB cytotox – cytotoxicity in KKLEB CF airway cells, primary screen, cytotoxicity control for CF NF-kB inhibitor project, cell-based, uHTS, fluorescence assay plates; activity change (cytotoxicity), % at 5 µM; AID 602141, 2011; hit rate 0.36% among 360,000; KKLEB CF airway cells viability, ATPlite luminescence, overnight; active compounds read low; cells stimulated with P. aeruginosa culture filtrate;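 active = corrected activity change at or below -50% at 5 µM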
# Shn3 inh set2 – reduction of Shn3 3'UTR firefly luciferase signal, primary screen, Schnurri-3 inhibitor project, cell-based, Clone20 osteoblasts, set 2; Clone20 osteoblast Shn3 3'UTR firefly luciferase, 24 h; hit rate 0.52% among 360,000; inhibition, % at 12.5 µM; AID 588674, 2011;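 active = mean inhibition of at least 75% with every replicate also reaching 75%; inconclusive = mean inhibition at least 75% but some replicate below; inactive = mean inhibition below 75%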;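 note: 0% = median of neutral control wells and 100% = pilot-screen positive control compound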
# CF NFkB inh – inhibitors of PAF-induced NF-kB signaling, primary screen, cell-based, GFP fluorescence, uHTS; KKLEB NF-kB-GFP reporter, GFP fluorescence overnight; hit rate 0.86% among 360,000; inhibition, % at 5 µM; AID 588850, 2011;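 active = at least 50% inhibition at 5 µM, scaled per plate between neutral and stimulator controls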;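 note: PAF is a Pseudomonas aeruginosa culture filtrate used as stimulus; plate controls were PAF-stimulated DMSO wells for no effect and unstimulated DMSO wells for full effect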
# Peg3 promoter – Peg3 promoter-driven luciferase inhibitors, primary screen, cell-based, HeLa, luciferase luminescence; HeLa PEG-Prom luciferase reporter, overnight; inhibition, % at 20 µM; hit rate 1.7% among 360,000;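 active = inhibition of at least 50% at 20 µM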
# Mdm2-MdmX confirm – retested Mdm2-MdmX interaction blockers, confirmation, cell-based, luminescence, single concentration, set 2; inhibition, % at 8 µM; shares compounds with HIF-2a block; SaOS-2 split-luciferase Mdm2/MdmX complementation; hit rate 99% among 740;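 active = mean inhibition of the luminescence signal across two replicates at or above 26 percent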
# Target sequence (O15151 whole entry, looked up): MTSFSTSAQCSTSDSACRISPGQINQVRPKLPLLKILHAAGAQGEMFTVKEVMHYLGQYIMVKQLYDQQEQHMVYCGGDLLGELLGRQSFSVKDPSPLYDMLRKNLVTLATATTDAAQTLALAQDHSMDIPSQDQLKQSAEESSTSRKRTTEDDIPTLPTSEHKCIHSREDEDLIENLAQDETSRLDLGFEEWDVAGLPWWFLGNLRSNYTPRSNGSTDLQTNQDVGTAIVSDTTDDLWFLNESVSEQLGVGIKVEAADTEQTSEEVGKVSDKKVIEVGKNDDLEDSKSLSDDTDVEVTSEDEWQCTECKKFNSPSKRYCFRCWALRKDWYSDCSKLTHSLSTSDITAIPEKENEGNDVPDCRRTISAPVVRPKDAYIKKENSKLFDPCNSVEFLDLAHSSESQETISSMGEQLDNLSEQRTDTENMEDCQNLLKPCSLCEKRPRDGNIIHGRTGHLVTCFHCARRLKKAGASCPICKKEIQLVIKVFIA
# Target sequence (Q00987 whole entry, looked up): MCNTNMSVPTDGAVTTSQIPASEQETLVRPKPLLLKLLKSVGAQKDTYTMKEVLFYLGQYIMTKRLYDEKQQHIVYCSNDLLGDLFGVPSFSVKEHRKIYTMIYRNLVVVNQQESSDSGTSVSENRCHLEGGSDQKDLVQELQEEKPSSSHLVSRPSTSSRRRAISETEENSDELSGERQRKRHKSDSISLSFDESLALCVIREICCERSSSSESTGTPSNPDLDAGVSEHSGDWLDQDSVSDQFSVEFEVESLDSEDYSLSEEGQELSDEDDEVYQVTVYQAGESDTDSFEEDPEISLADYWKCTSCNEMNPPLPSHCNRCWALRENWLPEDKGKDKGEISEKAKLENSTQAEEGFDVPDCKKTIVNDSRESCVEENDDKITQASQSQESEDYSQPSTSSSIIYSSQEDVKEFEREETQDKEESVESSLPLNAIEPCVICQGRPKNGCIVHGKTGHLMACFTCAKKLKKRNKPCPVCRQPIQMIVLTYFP
# HIF-2a conf – HIF-2a reporter inhibitor retest, confirmation, luminescence, 786-0 RCC cells | shares compounds with HIF-2a block | HIF-2a luciferase reporter luminescence, overnight | inhibition, % at 18.8 µM | hit rate 56% among 1,800;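 active = mean inhibition across four replicates of at least 40 percent at the single tested concentration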
# HIF-1a cs – HIF-1a luciferase reporter signal reduction – MiaPaCa-2 cells, single concentration, counter-screen for HIF-2a inhibitor project, confirmation; shares compounds with HIF-2a block; MiaPaCa-2 HIF-1a luciferase reporter, desferoxamine, overnight; inhibition, % at 18.8 µM; hit rate 72% among 1,800;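 active = mean inhibition of the reporter signal across four replicates at the single tested dose of 50% or more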
# An asterisk follows results filed as active; u = inconclusive; x = no result given.
SMILES,MITF TRPM1 inh,HIF-2a block,KKLEB cytotox,Shn3 inh set2,CF NFkB inh,Peg3 promoter,HIF-2a conf,HIF-1a cs,others
COc1ccc(S(=O)(=O)NCC(=O)NCCc2ccc(OC)c(OC)c2)cc1,x,3,-17,-5,12,2,x,x,
C/C(=N\NC(=S)Nc1ccc(C)cc1)c1cccc(N)c1,-16,-69,1,5,8,-80,x,x,
COc1cc2c3nnc(-c4ccc(F)cc4)c-3cn(Cc3ccccc3)c2cc1OC,x,-24,11,24,-348,103*,x,x,Mdm2-MdmX confirm=103*
COc1ccc(Cn2nnnc2C(c2cc3cccc(C)c3[nH]c2=O)N2CCN(C)CC2)cc1 (stereo not drawn),-11,41*,-5,11,-24,12,-3,10,
N#Cc1sc2nccc(Nc3ccccc3)c2c1N,x,17,-14,37,81*,23,x,x,Mdm2-MdmX confirm=91*
O=C(O)CCC(=O)N1CCN(S(=O)(=O)c2ccc3ccccc3c2)CC1,-5,7,3,-4,-3,13,x,x,
N#Cc1c(N)nc(Sc2ccc(Cl)cc2)c(C#N)c1-c1ccccc1Cl,37,47*,-16,79,46,52*,16,45,
CC(NC(=O)Nc1ccccc1F)C(C)(C)C (stereo not drawn),-8,4,9,10,-10,-8,x,x,
COc1ccc(NC(=O)CS(=O)CC(=O)N2CCN(C3CCCC3)CC2)cc1 (stereo not drawn),-6,7,4,-14,7,-3,x,x,
CC(C)n1c(/C=C/[C@H](O)C[C@H](O)CC(=O)O)c(-c2ccc(F)cc2)c2ccccc21,-31,45*,-28,89*,31,39,25,-25,
O=C1C=C(c2ccccc2)C(=O)N1Nc1ccccc1,56,77*,19,46,45,96*,56*,30,
CCc1nc2c(OCc3cccc(Cl)c3)cccn2c1N(C)C(=O)Nc1ccccc1OC,x,25,-10,9,24,26,x,x,
COc1ccccc1-c1nnc(C2CCN(S(=O)(=O)c3ccccc3[N+](=O)[O-])CC2)o1,11,8,14,-12,-22,10,x,x,
CC(C)[C@H](NS(=O)(=O)c1ccccc1)C(=O)OCC(=O)N1N=C(c2ccc(Cl)cc2)CC1c1ccco1 (stereo partly drawn),-3,50*,-1,15,20,5,-3,89*,
CCC(=O)Nc1cccc(C(=O)/C=C/c2ccccc2)c1,10,44*,-10,-36,3,102*,-46,101*,
CCS(=O)(=O)c1ncc(Cl)c(C(=O)Nc2ccc(S(=O)(=O)N(C)c3ccccc3)cc2)n1,98*,95*,-97*,99*,82*,102*,99*,99*,Mdm2-MdmX confirm=103*
COc1ccc2cc1Oc1ccc(cc1)C[C@H]1c3cc(c(OC)cc3CCN1C)Oc1c(OC)c(OC)cc3c1[C@@H](C2)N(C)CC3,-12,7,19,-5,6,52*,x,x,Mdm2-MdmX confirm=100*
COc1ccc(C(=O)NCC(=O)N/N=C/c2cccc(OC(=O)c3ccco3)c2)cc1OC,-2,12,11,7,-8,7,x,x,
O=C(CCl)N=c1sccn1Cc1ccccc1Cl,24,8,-68*,-12,78*,24,x,x,Mdm2-MdmX confirm=103*
COc1cc(NC(=O)c2ccc(-c3ccc(F)c(F)c3)c3ccoc23)cc(OC)c1OC,x,-28,2,3,0,-11,x,x,
CN(C)CCN(Cc1ccc(Cl)cc1)c1ccccn1,-1,5,39,24,-8,-34,x,x,
Cc1noc(/C=C/c2cccnc2)c1[N+](=O)[O-],-3,48*,10,2,-15,39,37,56*,
CC(C)(C)OC(=O)N1CCC(C(=O)Nc2cccc(C(=O)NCc3ccccc3)c2)CC1,-4,0,-4,12,12,5,x,x,
COc1ccc(/C=C/c2nc3ccccc3c(=O)o2)cc1,2,43*,-16,57,25,38,18,89*,
Cc1ccc([N+](=O)[O-])cc1NC(=O)c1ccc2c(c1)OCO2,2,-37,5,-17,5,-2,x,x,
SMILES,MITF TRPM1 inh,HIF-2a block,KKLEB cytotox,Shn3 inh set2,CF NFkB inh,Peg3 promoter,HIF-2a conf,HIF-1a cs,others
CC1(C)CC(=O)C2=C(C1)OC1=C(C(=O)CC(C)(C)C1)C2c1ccc(O)cc1O,101*,93*,-54*,94*,97*,108*,97*,106*,Mdm2-MdmX confirm=103*
COC(=O)c1ccc(CN(c2ccc(C(=O)O)c(O)c2)S(=O)(=O)c2ccc(Cl)c([N+](=O)[O-])c2)cc1,-7,77*,-5,10,23,55*,5,57*,
CCc1nc2ccc(C(=O)Nc3cc(-c4ccccc4)ccc3OC)cn2c1N(CCN(C)C)CC1CC1,x,82*,-20,-3,-4,98*,9,101*,
Cc1cc(Nc2ccc([N+](=O)[O-])cc2)c2ccccc2n1,43,18,9,32,-81,11,x,x,Mdm2-MdmX confirm=103*
CCOC(=O)c1ccc(NC(=O)c2nc[nH]c2C(=O)NCCCNC(=O)c2[nH]cnc2C(=O)Nc2ccc(C(=O)OCC)cc2)cc1,-6,8,3,14,-1,13,x,x,
O=C(N/N=C/c1ccccc1)c1n[nH]c2c1CCCC2,-8,-112,-32,-22,-2,-1,x,x,
O=C(Cn1ncc(Cl)c(Cl)c1=O)N1CCN(S(=O)(=O)c2ccc3ccccc3c2)CC1,89*,95*,-68*,10,82*,106*,96*,105*,Mdm2-MdmX confirm=102*

# Bioassay records as filed in PubChem BioAssay.
